A selection: hits, their analogues and other compounds. The true share with any hit is near 2.5%.
Cruzain noTriton: cruzain (T. cruzi) inhibition without detergent. P25779. purified cruzain, Z-FR-AMC fluorescence, no detergent. Potency, µM, actives largely listed as inhibitors. 200,000 tested, 2.3% active. AID 1476; also: nearly all actives have a fitted effect of over 40% in size
Target sequence (P25779 123-467 limits assumed): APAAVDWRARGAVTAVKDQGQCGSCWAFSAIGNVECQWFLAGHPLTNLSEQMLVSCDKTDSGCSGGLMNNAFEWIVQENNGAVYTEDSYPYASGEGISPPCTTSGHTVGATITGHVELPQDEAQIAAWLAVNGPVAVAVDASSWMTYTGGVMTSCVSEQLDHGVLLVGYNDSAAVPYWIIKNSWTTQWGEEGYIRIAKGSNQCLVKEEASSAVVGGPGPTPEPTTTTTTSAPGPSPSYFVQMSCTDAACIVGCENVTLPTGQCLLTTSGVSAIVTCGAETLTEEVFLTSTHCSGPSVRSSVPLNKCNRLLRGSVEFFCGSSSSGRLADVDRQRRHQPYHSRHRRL
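Purified cruzain at 1.5 nM, pre-incubated 15 min with compound at room temperature in 100 mM sodium acetate pH 5.5, 5 mM DTT, 0.00005% Triton X-100. Reaction started with 2 uM Z-FR-AMC; AMC fluorescence increase over 60 s gives rate.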
Cruzain Triton: blocks cruzain activity in presence of Triton detergent; P25779; purified cruzain, Z-FR-AMC fluorescence, 0.01% Triton; Potency, µM, most hits filed as inhibitors; 200,000 tested, 0.43% active; AID 1478; also: nearly all actives have a fitted effect of over 40% in size
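Detergent-containing run (0.01% Triton X-100) in acetate buffer pH 5.5 with 5 mM DTT: enzyme at 1.5 nM final, 15 min compound preincubation at room temperature, then 2 uM Z-FR-AMC substrate. Activity taken as 60 s fluorescence increase at 360/450 nm.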
Hits are given with their value; 0 = inactive; ? = inconclusive; ! = not confirmed by another sample. Calls follow the shape of the dose curve; as a rule, active = well fitted curve in the direction sought with a large enough effect; inconclusive = small, poorly fitted or top-dose-only effect, or another doubt; inactive = no such curve, though single readings can be large; an effect the other way counts as inactive or inconclusive.

SMILES | Cruzain noTriton | Cruzain Triton
CCc1cccc(N2C(=O)CS(=O)(=O)C23C(=O)N(Cc2ccccc2)c2ccc(C)cc23)c1 (centres undefined) | 1.6µM | 0
C=CCn1c(C)cc(C(=O)COC(=O)CNC(=O)c2ccccc2)c1C | 20µM | 25.1µM
N#CC1=C(N)Oc2n[nH]c(-c3cccs3)c2C1c1ccoc1 (centres undefined) | 0 | 0
Nc1c(C(=O)Nc2cccc(F)c2)c2ccccn2c1C(=O)c1ccccc1 | 0 | 0
Cc1ccc(S(=O)(=O)N/N=C/c2ccc(OCC(=O)Nc3ccccc3Cl)cc2)cc1 | 25.1µM | 0
N[C@@H](CNO)C(=O)O | 0 | 0
NCCC1([N+](=O)[O-])CCNCC1 | 0 | 0
COc1ccc(C(=O)Nc2nnc(SCc3cc(=O)n4cc(Cl)ccc4n3)s2)cc1 | 0 | 0
Cc1cc(C)n(-c2nnc(Nc3ccc(C)c(C)c3)c3ccccc23)n1 | 0 | 0
O=c1ccc2cc(S(=O)(=O)NCc3ccc(Cl)cc3)ccc2[nH]1 | 0 | 0
COc1ccc(S(=O)(=O)n2nc(OC(=O)c3ccccc3)cc2N)cc1 | 0 | 0
Clc1ccc(Oc2ncnc3oc(-c4ccccc4)cc23)cc1 | 20µM | 0
CCC(=O)N1CCN(c2nc3c(C)cccc3s2)CC1 | 0 | 0
CCOC(=O)c1cnc2cc(-c3ccc(Cl)cc3)nn2c1N | 10µM | 0
CC(=O)NC(Cc1c[nH]c2ccccc12)C(=O)OCC(=O)Nc1cc(C)on1 (centres undefined) | 0 | 0
O=C(N/N=C/c1ccncc1)c1cccc(NC(=O)c2ccccc2Cl)c1 | 0 | 0
O=C(Nc1noc2ccccc12)c1cccc(Cl)c1Cl | 25µM | 0
COc1ccc(-c2nn(-c3ccccc3)cc2/C=N/NC(N)=S)cc1OC | 0.63µM | 1.6µM
COC(=O)c1ccc(/C=C(\C#N)c2nc3ccccc3s2)cc1 | 0 | 0
CC(=O)Nc1ccc(S(=O)(=O)Nc2nc3ccccc3nc2N2CCCC2)cc1 | 0 | 0
CCC(C)(C)C(=O)Nc1ncc(S(=O)(=O)c2ccc([N+](=O)[O-])cc2)s1 | 0 | 0
CCOc1ccccc1Nc1nc(-c2sc(NC(=O)c3ccccc3)nc2C)cs1 | 13µM | 0
CN(C)c1ccc(CNC(=O)c2ccc3c(c2)N(C)C(=O)C2CCCCN32)cc1 (centres undefined) | 0 | 0
COc1ccc(CCNC(=O)c2c(Nc3ccccc3C)sc(C(=O)c3ccccc3)c2N)cc1OC | ? | 0
Cc1ccc(C)c(OCCn2cc(/C=C(\C#N)C(=O)NCc3ccco3)c3ccccc32)c1 | ? | 0
SMILES | Cruzain noTriton | Cruzain Triton
COC(=O)c1cc2c(=O)n3ccccc3nc2n(C)c1=N | ? | 11.2µM
Cc1ccc2nc(/C(C#N)=C/c3ccc(-c4cccc([N+](=O)[O-])c4)o3)[nH]c2c1 | ? | 0
Cc1oc2ccc(O)c(CN3CCN(Cc4ccccc4)CC3)c2c1C(=O)Nc1ccccc1 | 0 | 0
CCCCNC(=O)Cn1nc(N2CCN(c3ccccc3OC)CC2)ccc1=O | 0 | 0
O=c1cc(-c2ccccc2)nc(SCc2nc(-c3ccccc3Cl)no2)[nH]1 | ? | 0
Cc1cc(C)c(NC(=O)C(C)Sc2nc3ccc(N4C(=O)c5ccccc5C4=O)cc3s2)c(C)c1 (centres undefined) | 6.31µM | 0
CCOc1ccc(CCNC(=O)CN2C(=O)COc3ccc(S(=O)(=O)N(CC)CC)cc32)cc1 | ? | 0
Nc1nc(NCC2CCCO2)nc(Nc2ccc(F)cc2)c1[N+](=O)[O-] (centres undefined) | 0 | 0
CC1=C(O)C(=O)[C@H]2O[C@@H]2C1=O | 0 | 0
O=C(CCc1nc2ccccc2c(=O)[nH]1)OCC(=O)c1ccc(C2CCCCC2)cc1 | 15.8µM | 0
Cc1ccc(C)c(NC(=O)N2CC=C(c3c[nH]c4ccccc34)CC2)c1 | 0 | 0
CC(C)(CNC(=O)C1CCCC1)CNC(=O)C1CCCC1 | 0 | 0
CCCC[C@H]1C[C@@H]1[C@@H]1N(P(=O)(c2ccccc2)c2ccccc2)[C@](CO)(c2ccccc2)CC12CC2 | 0 | 0
O=C(Nc1cc(Sc2ccccn2)cc([N+](=O)[O-])c1)c1ccc([N+](=O)[O-])cc1 | 32µM | 0
CCOC(=O)Cn1c(=O)n(CC2CCCO2)c2nc(-c3ccc(C(C)C)cc3)nc(C(N)=O)c21 (centres undefined) | 0 | 0
Cc1ccc(OCC(=O)Nc2cccc(OCc3cc(=O)n4ccccc4n3)c2)cc1C | 0 | 0
COc1cccc(OC)c1C(=O)NC(=S)Nc1ccc2c(c1)C(=O)N(C)C2=O | 0 | 0
Cc1ccc(S(=O)(=O)C(CNS(=O)(=O)c2cc(F)ccc2F)c2cccs2)cc1 (centres undefined) | 0 | 0
CC1=NCCc2c1[nH]c1cc(O)ccc21 | 13µM! | 28µM!
CCc1nc2cccnc2n1-c1ccc(CC(=O)Nc2cccc(C)c2C)cc1 | 0 | 15.8µM
COc1ccc(-c2c(C)cc3oc(=O)cc(-c4ccccc4)c3c2C)cc1 | 31.6µM | 0
CC(C)C(=O)Nc1ccc2nc(SCC(=O)N3CCc4ccccc43)sc2c1 | 0 | 0
CC=C(Cl)Cl | 0 | 0
COc1cc(NC(=O)c2cc(Cl)ccc2Cl)ccc1NC(=O)c1cc2ccccc2o1 | 15.8µM | 0
COc1ccc(/C=C(\C#N)C(=O)Nc2cc(S(=O)(=O)N3CCOCC3)ccc2N2CCCC2)cc1 | ? | 0
SMILES | Cruzain noTriton | Cruzain Triton
Cc1ccc(-c2csc(NC(=S)NC(=O)c3cccs3)n2)cc1 | 15.8µM | 0
Cc1nn(-c2nc3ccccc3s2)c(N)c1-c1ccccc1 | ? | 0
O=C(NC(=S)Nc1nc2c(s1)CCCC2)c1ccc(C(=O)c2ccccc2)cc1 | 25µM | 0
COc1cc(/C=N/O)cc(Cl)c1OC | 0 | 0
CCc1ccc(NC(=O)CCc2c(C)nn(-c3ccc(N4CCCC4)nn3)c2C)cc1 | ? | 0
COc1ccc(C2=NN(C(=O)CSc3nc4ccccc4s3)C(c3ccc(OC)cc3)C2)cc1 (centres undefined) | ? | 0
CCc1ccc(CNC(=O)c2cnc3sc(N4CCOCC4)nn3c2=O)cc1 | 0 | 0
Cc1ccc(Cl)cc1NC(=O)COC(=O)c1ccc(COc2ccc3c(C)cc(=O)oc3c2)cc1 | 7.9µM | 0
NC(=S)N=Nc1c(O)[nH]c2cc(F)c(F)cc12 | 10µM | 14µM
COC(=O)c1ccc(Cn2c(SCc3cccc(C)c3)nc3ccncc32)cc1 | ? | 0
Cc1ccc(C(=O)NCC(=O)NCC(=O)OCc2ccc(Cl)cc2)cc1 | 0 | 0
CCCC(=O)OC(=O)CCC | 0 | 0
N#Cc1ccc(Oc2ccc(-c3nc4ccccc4nc3-c3ccccc3)cc2)cc1C#N | ? | 0
O=C(O)C[C@H]1OCC=C2C[N@@+]3([O-])CC[C@]45c6ccccc6N[C@@H]4[C@@H]1[C@H]2C[C@H]53 | 0 | 0
Cc1cccc(Oc2coc3cc(OC(=O)c4cc5ccccc5oc4=O)ccc3c2=O)c1 | 5µM | 0
O=C(c1ccncc1)N1CCC[C@@]2(CCN(c3ccncc3)C2)C1 | 0 | 0
COc1cc(OC)c2c(-c3cccc(-c4ccc(OC)c(F)c4)c3)cc(=O)oc2c1 | 32µM | 0
O=C(CSc1nnc(COc2ccc(Cl)cc2)o1)N1CCN(c2ccccc2)CC1 | 0 | 0
COc1cccc(NC(=O)Cn2c(=O)n(-c3ccccc3)c(=O)c3ccc(C(=O)NCc4ccc5c(c4)OCO5)cc32)c1 | ? | 0
CC(C)OC(=O)/C(=C\C=C\c1ccccc1)NC(=O)c1ccccc1 | 0 | 0
COc1ccc(/C=C\C(=O)Oc2cccc(/C=N/NC(=O)Cc3ccc(OC)c(OC)c3)c2)cc1 | 0 | 0
COc1ccc(OCCCn2cc(/C=C3/C(=N)N4C=C(C)SC4=NC3=O)c3ccccc32)cc1 | 25µM | 0
COc1ccc(S(=O)(=O)N2CCC(c3nnnn3-c3ccccc3)CC2)cc1OC | 0 | 0
